What all share (assay): HT-SELEX; high values mean tight binding
What all share (conditions): protein: recombinant; vector His6-GST; dsDNA, one strand shown

The target in experiment [1] is T1, SALL4 ZFC4 WT (HT-SELEX) (Mus musculus, UniProt Q8BX22 870-940).
T1 sequence: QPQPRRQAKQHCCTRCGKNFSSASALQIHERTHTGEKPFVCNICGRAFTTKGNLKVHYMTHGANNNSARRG
The essentials:
(§1)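 Up to 6 cycles of selection were run in triplicate. In each, purified recombinant mouse SALL4 zinc finger cluster 4 (residues 870–940, 1 µg) was incubated with library DNA (1.5 µg first cycle, 200 ng later) in 100 µl of 10 mM Tris–HCl pH 7.5, 50 mM NaCl, poly(dI-dC), DTT for 10 min at room temperature, then complexes were captured on Ni2+ beads, washed and PCR-amplified; final pools were MiSeq-sequenced and scanned for 6-mers. Binding signal is each canonical k-mer's read fraction as fold change versus the initial random library.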

Experiment [2] addresses T2, SALL4 ZFC4 R900W (HT-SELEX) (Mus musculus, UniProt Q8BX22 870-940, R900W).
T2 sequence: T1 sequence with R31W
Put shortly:
as §1

The target in experiment [3] is T3, SALL4 ZFC4 G921D (HT-SELEX) (Mus musculus, UniProt Q8BX22 870-940, G921D).
T3 sequence: T1 sequence with G52D
Put shortly:
as §1

Substitutions are numbered along the chain they refer to.

With ATCAGG, the figures for the binding signal in experiment [1], in experiment [2] and in experiment [3] were 0.876 ± 0.0408 fold-change vs cycle 0, 0.991 ± 0.0415 fold-change vs cycle 0 and 1 ± 0.0437 fold-change vs cycle 0, respectively.
Taken in the same sequence, the figures for ATATGC were 1.17 ± 0.106 fold-change vs cycle 0, 1.07 ± 0.0294 fold-change vs cycle 0 and 1.13 ± 0.0399 fold-change vs cycle 0.
The corresponding values for AACAGT are 1.28 ± 0.0479 fold-change vs cycle 0, 1.41 ± 0.0726 fold-change vs cycle 0 and 1.35 ± 0.0692 fold-change vs cycle 0.
The corresponding values for GCAACA are 0.54 ± 0.0464 fold-change vs cycle 0, 0.629 ± 0.0238 fold-change vs cycle 0 and 0.72 ± 0.0281 fold-change vs cycle 0.
As for AGGCTC, the figures for the binding signal in experiment [1], in experiment [2] and in experiment [3] were 0.313 ± 0.0334 fold-change vs cycle 0, 0.399 ± 0.014 fold-change vs cycle 0 and 0.546 ± 0.0493 fold-change vs cycle 0, respectively.
The corresponding values for ATCCCA are 0.89 ± 0.0366 fold-change vs cycle 0, 0.976 ± 0.0258 fold-change vs cycle 0 and 0.979 ± 0.0303 fold-change vs cycle 0.
The corresponding values for CCTTAC are 0.944 ± 0.0541 fold-change vs cycle 0, 1.06 ± 0.0559 fold-change vs cycle 0 and 1.04 ± 0.0333 fold-change vs cycle 0.
Taken in the same sequence, the figures for GGCTTA were 0.5567 ± 0.00529 fold-change vs cycle 0, 0.656 ± 0.0181 fold-change vs cycle 0 and 0.763 ± 0.0358 fold-change vs cycle 0.
Turning to ATCTAA, the binding signal in experiment [1] came out at 2.02 ± 0.105 fold-change vs cycle 0; in experiment [2], 2.01 ± 0.101 fold-change vs cycle 0; in experiment [3] it was 1.83 ± 0.191 fold-change vs cycle 0.
CACAAC: the results for the binding signal in experiment [1], in experiment [2] and in experiment [3] were 0.647 ± 0.0332 fold-change vs cycle 0, 0.72 ± 0.018 fold-change vs cycle 0 and 0.828 ± 0.0337 fold-change vs cycle 0, respectively.
The corresponding values for CCAGAA are 0.726 ± 0.028 fold-change vs cycle 0, 0.821 ± 0.0147 fold-change vs cycle 0 and 0.852 ± 0.0285 fold-change vs cycle 0.
Consider GTTCTA, for which the binding signal in experiment [1] was 1.28 ± 0.0473 fold-change vs cycle 0; in experiment [2], 1.39 ± 0.0453 fold-change vs cycle 0; in experiment [3], 1.33 ± 0.108 fold-change vs cycle 0.
The corresponding values for CTAATC are 1.38 ± 0.0603 fold-change vs cycle 0, 1.55 ± 0.0541 fold-change vs cycle 0 and 1.43 ± 0.0842 fold-change vs cycle 0.
The corresponding values for GGAGCA are 0.352 ± 0.0189 fold-change vs cycle 0, 0.423 ± 0.00792 fold-change vs cycle 0 and 0.543 ± 0.05 fold-change vs cycle 0.
Taken in the same sequence, the figures for CTCCAC were 0.493 ± 0.0188 fold-change vs cycle 0, 0.564 ± 0.0173 fold-change vs cycle 0 and 0.646 ± 0.0596 fold-change vs cycle 0.
With AGCCTG, the binding signal in experiment [1] turned out to be 0.325 ± 0.0218 fold-change vs cycle 0; in experiment [2], 0.402 ± 0.0338 fold-change vs cycle 0; in experiment [3], 0.531 ± 0.0708 fold-change vs cycle 0.
Taken in the same sequence, the figures for TACATA were 2.44 ± 0.175 fold-change vs cycle 0, 2.02 ± 0.121 fold-change vs cycle 0 and 1.78 ± 0.178 fold-change vs cycle 0.
With GACAGA, the binding signal turned out to be 0.725 ± 0.0509 fold-change vs cycle 0 in experiment [1], 0.826 ± 0.0442 fold-change vs cycle 0 in experiment [2] and 0.903 ± 0.00925 fold-change vs cycle 0 in experiment [3].
In the case of GTCAGA, the binding signal in experiment [1] is 0.728 ± 0.0316 fold-change vs cycle 0; in experiment [2], 0.836 ± 0.0595 fold-change vs cycle 0; in experiment [3], 0.887 ± 0.0403 fold-change vs cycle 0.
AACACC: the values for the binding signal in experiment [1], in experiment [2] and in experiment [3] were 0.749 ± 0.0181 fold-change vs cycle 0, 0.848 ± 0.0177 fold-change vs cycle 0 and 0.89 ± 0.0213 fold-change vs cycle 0, respectively.
The corresponding values for CTAGGC are 0.314 ± 0.00866 fold-change vs cycle 0, 0.38 ± 0.00705 fold-change vs cycle 0 and 0.509 ± 0.0429 fold-change vs cycle 0.
Taken in the same sequence, the figures for AGAAGA were 1.43 ± 0.0638 fold-change vs cycle 0, 1.64 ± 0.118 fold-change vs cycle 0 and 1.47 ± 0.162 fold-change vs cycle 0.
Taken in the same sequence, the figures for GCGATA were 0.515 ± 0.0117 fold-change vs cycle 0, 0.534 ± 0.0163 fold-change vs cycle 0 and 0.668 ± 0.0315 fold-change vs cycle 0.
In the case of TTTAAA, the binding signal was determined as 2.46 ± 0.106 fold-change vs cycle 0 in experiment [1], 2.33 ± 0.125 fold-change vs cycle 0 in experiment [2] and 2.04 ± 0.174 fold-change vs cycle 0 in experiment [3].
Taken in the same sequence, the figures for ACCAAC were 0.731 ± 0.0183 fold-change vs cycle 0, 0.8162 ± 0.00324 fold-change vs cycle 0 and 0.883 ± 0.0212 fold-change vs cycle 0.
The corresponding values for AGTTTC are 1.25 ± 0.0447 fold-change vs cycle 0, 1.33 ± 0.0345 fold-change vs cycle 0 and 1.3 ± 0.112 fold-change vs cycle 0.
Taken in the same sequence, the figures for AGCTAG were 0.723 ± 0.0356 fold-change vs cycle 0, 0.815 ± 0.0265 fold-change vs cycle 0 and 0.874 ± 0.021 fold-change vs cycle 0.
AGTAAA: the binding signal in experiment [1] is 1.96 ± 0.143 fold-change vs cycle 0; in experiment [2], 2.08 ± 0.144 fold-change vs cycle 0; in experiment [3] it was 1.78 ± 0.193 fold-change vs cycle 0.
Taken in the same sequence, the figures for GACATA were 1.19 ± 0.0463 fold-change vs cycle 0, 1.28 ± 0.0199 fold-change vs cycle 0 and 1.25 ± 0.0289 fold-change vs cycle 0.
As to ACCGGA, the binding signal came to 0.381 ± 0.0137 fold-change vs cycle 0 in experiment [1], 0.447 ± 0.0161 fold-change vs cycle 0 in experiment [2] and 0.56 ± 0.0517 fold-change vs cycle 0 in experiment [3].

For the origin of these results see publication PMC9838217, “Structure of SALL4 zinc finger domain reveals link between AT-rich DNA binding and Okihiro syndrome”.
